# Measurements taken from PubChem BioAssay (NCI).
# The panel holds about 83,000 compounds, 20% with a hit somewhere; the sample as a whole holds those more often.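 Note: values are percent growth. 100 is the growth of untreated cells, values between 100 and 0 indicate rising inhibition; between -100 and 0 indicates cell death.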 A number with no mark means an inactive call. Calls of active or inactive are those of the source. How the source made its calls: active means growth percent below 10; inactive means the rest.
# Assays:
# Assay in all cases: NCI-60 one-dose screen, 48 h (100 = growth as untreated, 0 = no growth, -100 = all killed)
# Details in all cases: 10 µM unless noted
# [1] = system: DU-145 prostate
# [2] = system: K-562 leukemia
# [3] = system: MALME-3M melanoma
# [4] = system: MDA-MB-231 breast
# [5] = system: SF-268 CNS
# [6] = system: SF-295 CNS
# [7] = system: SF-539 CNS
# [8] = system: UACC-257 melanoma
# [9] = system: M14 melanoma
# [10] = system: HCT-15 colon
# [11] = system: HT29 colon
# [12] = system: SNB-75 CNS
# [13] = system: SNB-19 CNS
# [14] = system: U251 CNS
# [15] = system: PC-3 prostate
# [16] = system: SK-MEL-5 melanoma
# [17] = system: UACC-62 melanoma
# [18] = system: LOX IMVI melanoma
# [19] = system: SK-MEL-28 melanoma
# [20] = system: RXF 393 renal
Compound,growth [1],growth [2],growth [3],growth [4],growth [5],growth [6],growth [7],growth [8],growth [9],growth [10],growth [11],growth [12],growth [13],growth [14],growth [15],growth [16],growth [17],growth [18],growth [19],growth [20]
Clc1ccc(-c2nnc(-c3ccco3)o2)cc1,99.5%,93.3%,113%,99%,101%,112%,106%,93.5%,101%,112%,105%,89.1%,90.6%,98.7%,96.7%,108%,93.9%,97.8%,125%,
CCC(O)(C(c1ccccc1)c1ccccn1)C(c1ccccc1)c1ccccn1 (configuration not stated),103%,101%,94.4%,120%,95.3%,122%,92.1%,112%,,103%,102%,,108%,107%,97.4%,106%,113%,,107%,118%
CC[C@]1(O)C[C@H]2CN(CCc3c([nH]c4ccccc34)[C@@](C(=O)OC)(c3cc4c(cc3OC)N(C=O)[C@H]3[C@@](O)(C(=O)OC)[C@H](OC(C)=O)[C@]5(CC)C=CCN6CC[C@]43[C@@H]65)C2)C1,-42.5% (active),-0.624% (active),45.4%,-27.1% (active),23.9%,13.6%,-28.7% (active),5.68% (active),,10.9%,-3.03% (active),,10.1%,24.2%,18.3%,-73.5% (active),23.9%,28.8%,,-36% (active)
O=C1CSC(c2ccccc2O)N1c1nnc(Cn2cnnc2)o1 (configuration not stated),105%,82.6%,96.2%,73.7%,82.9%,94%,89.7%,96.4%,69%,66.2%,,66.8%,90.4%,79.7%,79.4%,95.1%,90.8%,,102%,
O=C(O)C1C[C@](O)(c2ccc(F)cc2)[C@@H](c2ccc(F)cc2)O1 (some centres not stated),139%,89.3%,113%,115%,117%,94.2%,125%,111%,,131%,120%,114%,97.5%,110%,85.9%,129%,108%,111%,129%,
NC(N)=N/N=C(/c1ccccc1)c1ccc(N)cc1,116%,113%,122%,103%,115%,,103%,92.7%,104%,106%,132%,122%,106%,97.5%,127%,101%,91.2%,95%,150%,108%
CC12CC(C#N)CCC1O2 (configuration not stated),127%,101%,128%,104%,110%,,96.6%,98.3%,107%,118%,109%,100%,111%,103%,101%,111%,109%,108%,109%,119%
Cn1ncc2c(Nc3ccc(Br)cc3)nc(Nc3ccc(Br)cc3)nc21,68.3%,11.4%,55.4%,17.7%,57.6%,40.2%,64.9%,82.6%,,22.4%,33.4%,66.9%,71.4%,33.4%,,47.6%,56.1%,-5.28% (active),50.1%,64.1%
CCCCCCCC/C=C\CCCCCCCC(=O)Oc1cccc2cccnc12,78.5%,73.9%,117%,106%,90.8%,,102%,2.81% (active),90.3%,81.8%,137%,149%,103%,91%,114%,102%,99.8%,79.8%,176%,47.6%
CCOC(=O)c1sc2ccc(NCc3nc[nH]c3C)cc2c1NC(=O)c1cc(OC)c(OC)c(OC)c1,86.7%,44.2%,80.1%,73.3%,98%,97.3%,91.7%,,96.8%,92.7%,,92.8%,93%,92.3%,85%,96.9%,92.9%,67.9%,83%,79.2%
Cc1cc2c(F)c(Oc3ncnc(Nc4ccc(N5C[C@@H](C)N[C@@H](C)C5)cc4)c3C#N)cc(F)c2[nH]1,38.9%,-40.4% (active),75%,-0.722% (active),29.3%,17.4%,-78.7% (active),65.9%,,0.331% (active),,-28.2% (active),37.4%,11.2%,42.4%,21.7%,85.8%,-60.5% (active),-63.6% (active),-25.7% (active)
CC(C)OCCCNCC(=O)Nc1ccc(S(=O)(=O)c2ccc(NC(=O)CNCCCOC(C)C)cc2)cc1,113%,36.8%,99.7%,50.9%,106%,,79.4%,106%,100%,120%,27.4%,85.5%,103%,85.6%,87%,82.4%,107%,78.7%,99.9%,92.8%
O=C1Nc2ccccc2SC1c1ccccc1Cl (configuration not stated),108%,41.2%,81.9%,98.9%,87.8%,58.2%,109%,100%,93.7%,110%,46%,34.5%,111%,112%,92.8%,106%,101%,107%,104%,
COc1cc(/C=C/C(=O)c2ccc(Nc3nc(Nc4ccccc4)nc(Nc4ccc(Cl)cc4)n3)cc2)cc(OC)c1OC,77%,28.9%,44.3%,58.1%,73.2%,64.3%,72.8%,87.1%,,55.8%,46.8%,57.5%,92.8%,37.4%,,39%,59.8%,66.5%,39.9%,58.5%
COc1ccc(/C(C)=C(\c2ccc(Cl)cc2)c2ccc(OCCN3CCCCC3)cc2)cc1F,63.3%,1.56% (active),-27.2% (active),49.5%,63.5%,-19.7% (active),4.69% (active),24.6%,,0.563% (active),,65%,58.3%,34.1%,28%,57.1%,-33% (active),,-21.3% (active),
O=C1C=CC(=Nc2cc(Br)c(O)c(Br)c2)C=C1,102%,12.6%,70.2%,72.6%,82.7%,101%,86.4%,90.9%,,65.1%,62%,68.3%,96.8%,43.7%,,87.4%,67.6%,48.6%,75.1%,
Cc1cc(=O)[nH]c(N/N=C/c2cc(Br)ccc2O)n1,41.7%,22.5%,,35.5%,25.2%,5.67% (active),16.3%,14.1%,10%,30.5%,58.9%,62.9%,40.6%,26.8%,56.8%,26.3%,4.29% (active),9.27% (active),42.8%,70.2%
C=C(C)[C@@H]1CC[C@@]2(C(=O)O)CC[C@]3(C)C(CCC4[C@@]5(C)CCC(OS(=O)(=O)c6ccccc6)C(C)(C)C5CC[C@]43C)C12 (some centres not stated),55.4%,46.5%,,67.4%,70.6%,-32.7% (active),52.4%,32%,60.8%,39.7%,58.4%,86.1%,83.6%,41.5%,44.4%,35.6%,47.5%,53.8%,86%,73.8%
Cc1nc(-c2ccccc2)cc2c(O)c(C(=O)N/N=C/c3ccc(N(C)C)cc3)[nH]c(=O)c12,75.1%,62.6%,98.2%,71.7%,81.7%,94.1%,69.7%,106%,,83.1%,72.9%,62.2%,117%,41.8%,,83.4%,97.3%,75.8%,80.2%,
COc1ccc(/C(C)=C(\c2ccc(Cl)cc2)c2ccc(OCCN(C)C)cc2)cc1F,79.5%,3.97% (active),19.2%,71.3%,74.5%,42.5%,55.2%,5.92% (active),,16.4%,,,80%,46%,51.2%,55%,42.3%,-44.6% (active),30.9%,
COc1ccc(NC(=O)c2cccc(-c3cc(=O)c4c(O)c(OC)c(OC)cc4o3)c2)cc1,96.9%,91.8%,80.6%,,54.6%,104%,56.1%,79.2%,,107%,87.7%,-5.24% (active),61.6%,73.2%,86.2%,91.4%,81.1%,79.7%,104%,92%
